Binding signal data for 39 sequences are collected here from article PMC11006913.

Common to all, as to assay: PBM; 200 nM protein, PBS
What all share (conditions): dsDNA, one strand shown

The target in assay [1] is HOXB4 (Homo sapiens, UniProt P17483 148-234).
For assay [2], the target named is HOXB4 (Homo sapiens, UniProt P17483 148-234, V174I).
In assay [3] the target is HOXB6 (Homo sapiens, UniProt P17509 132-218, K202E).
The target in assay [4] is HOXB6 (Homo sapiens, UniProt P17509 132-218).
Sequence of HOXB6 (Homo sapiens, UniProt P17509 132-218) (P17509 132-218): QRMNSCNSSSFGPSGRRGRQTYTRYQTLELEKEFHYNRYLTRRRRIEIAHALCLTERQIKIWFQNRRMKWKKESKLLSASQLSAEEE
In the next assay the target is HOXA4 (Homo sapiens, UniProt Q00056 201-287, R217L).
Sequence of HOXA4 (Q00056 201-287 R217L): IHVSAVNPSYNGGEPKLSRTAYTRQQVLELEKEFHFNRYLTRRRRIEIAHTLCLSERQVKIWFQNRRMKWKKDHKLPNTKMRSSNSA
For assay [5], the target named is VAX1 (Homo sapiens, UniProt Q5SQQ9 86-172).
Sequence of VAX1 (Homo sapiens, UniProt Q5SQQ9 86-172) (Q5SQQ9 86-172): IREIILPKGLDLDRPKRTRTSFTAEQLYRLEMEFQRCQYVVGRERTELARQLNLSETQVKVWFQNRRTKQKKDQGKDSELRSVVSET
Assay [6] concerns the target VAX1 (Homo sapiens, UniProt Q5SQQ9 86-172, T142I).
Assay [7] has as its target VAX1 (Homo sapiens, UniProt Q5SQQ9 86-172, K157R).
The target of assay [8] is HOXA2 (Homo sapiens, UniProt O43364 129-215, R185T).
Sequence of HOXA2 (Homo sapiens, UniProt O43364 129-215, R185T) (O43364 129-215 R185T): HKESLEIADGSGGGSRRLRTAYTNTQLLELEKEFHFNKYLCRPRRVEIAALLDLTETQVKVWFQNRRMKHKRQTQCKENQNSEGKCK
The target of assay [9] is HOXA2 (Homo sapiens, UniProt O43364 129-215, R185K).
Sequence of HOXA2 (Homo sapiens, UniProt O43364 129-215, R185K) (O43364 129-215 R185K): as the sequence (O43364 129-215 R185T) above, with T57K counted along it
The target in assay [10] is HOXA2 (Homo sapiens, UniProt O43364 129-215, Y150S).
Sequence of HOXA2 (Homo sapiens, UniProt O43364 129-215, Y150S) (O43364 129-215 Y150S): as the sequence (O43364 129-215 R185T) above, with Y22S, T57R counted along it
Assay [11] concerns the target HOXA2 (Homo sapiens, UniProt O43364 129-215).
The target in assay [12] is HOXA7 (Homo sapiens, UniProt P31268 116-202).
Sequence of HOXA7 (Homo sapiens, UniProt P31268 116-202) (P31268 116-202): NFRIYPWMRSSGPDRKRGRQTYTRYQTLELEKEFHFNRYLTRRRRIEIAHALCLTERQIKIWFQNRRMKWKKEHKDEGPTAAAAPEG
Assay [13] concerns the target HOXA7 (Homo sapiens, UniProt P31268 116-202, W177C).

Sequence of VAX1 (Homo sapiens, UniProt Q5SQQ9 86-172, K157R) (Q5SQQ9 86-172 K157R): as the sequence (Q5SQQ9 86-172) above, with K72R counted along it
Sequence of HOXB4 (Homo sapiens, UniProt P17483 148-234, V174I) (P17483 148-234 V174I): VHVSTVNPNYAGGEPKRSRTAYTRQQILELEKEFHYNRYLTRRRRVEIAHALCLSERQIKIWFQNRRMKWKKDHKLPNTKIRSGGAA
Sequence of HOXB6 (Homo sapiens, UniProt P17509 132-218, K202E) (P17509 132-218 K202E): as the sequence (P17509 132-218) above, with K71E counted along it
Sequence of HOXB4 (Homo sapiens, UniProt P17483 148-234) (P17483 148-234): as the sequence (P17483 148-234 V174I) above, with I27V counted along it
Sequence of VAX1 (Homo sapiens, UniProt Q5SQQ9 86-172, T142I) (Q5SQQ9 86-172 T142I): as the sequence (Q5SQQ9 86-172) above, with T57I counted along it
Sequence of HOXA2 (Homo sapiens, UniProt O43364 129-215) (O43364 129-215): as the sequence (O43364 129-215 R185T) above, with T57R counted along it
Sequence of HOXA7 (Homo sapiens, UniProt P31268 116-202, W177C) (P31268 116-202 W177C): as the sequence (P31268 116-202) above, with W62C counted along it

In the case of CCAACGGA, the binding signal is 7.78 upbm affinity estimate (log intensity, higher = more binding, comparable within an allelic series) with HOXB4 [1] and 7.67 upbm affinity estimate (log intensity, higher = more binding, comparable within an allelic series) with HOXB4 [2].

On to GATCGTTA, for which the binding signal with HOXB4 [1] is 12.3 upbm affinity estimate (log intensity, higher = more binding, comparable within an allelic series); with HOXB4 [2] it was 12.8 upbm affinity estimate (log intensity, higher = more binding, comparable within an allelic series).

As for AGCCGCGG, the binding signal in the assay with HOXB4 [1] is 7.58 upbm affinity estimate (log intensity, higher = more binding, comparable within an allelic series); with HOXB4 [2], 7.46 upbm affinity estimate (log intensity, higher = more binding, comparable within an allelic series).

As to GACCGTGC, the binding signal with HOXB4 [1] was 7.54 upbm affinity estimate (log intensity, higher = more binding, comparable within an allelic series); in the assay with HOXB4 [2], 7.53 upbm affinity estimate (log intensity, higher = more binding, comparable within an allelic series).

For AGGCGCGC, the binding signal in the assay with HOXB4 [1] is 7.53 upbm affinity estimate (log intensity, higher = more binding, comparable within an allelic series); in the assay with HOXB6 [3], 9.19 upbm affinity estimate (log intensity, higher = more binding, comparable within an allelic series); with HOXB4 [2], 7.6 upbm affinity estimate (log intensity, higher = more binding, comparable within an allelic series); with HOXB6 [4], 8.96 upbm affinity estimate (log intensity, higher = more binding, comparable within an allelic series).

For the sequence CGCTGGCC, the binding signal with HOXB4 [1] is 7.45 upbm affinity estimate (log intensity, higher = more binding, comparable within an allelic series); in the assay with HOXB4 [2] it was 7.53 upbm affinity estimate (log intensity, higher = more binding, comparable within an allelic series).

In the case of AATGATTA, the binding signal in the assay with HOXB4 [1] is 13.1 upbm affinity estimate (log intensity, higher = more binding, comparable within an allelic series); with HOXA4, 12 upbm affinity estimate (log intensity, higher = more binding, comparable within an allelic series); with HOXB4 [2], 13.8 upbm affinity estimate (log intensity, higher = more binding, comparable within an allelic series).

Take CTGGCGAC: the binding signal with HOXB4 [1] was 7.56 upbm affinity estimate (log intensity, higher = more binding, comparable within an allelic series); with HOXB4 [2], 7.45 upbm affinity estimate (log intensity, higher = more binding, comparable within an allelic series).

Turning to CACGTGCG, the binding signal with HOXB4 [1] is 7.64 upbm affinity estimate (log intensity, higher = more binding, comparable within an allelic series); with HOXB4 [2], 7.71 upbm affinity estimate (log intensity, higher = more binding, comparable within an allelic series).

Regarding GCAGGGCC, the binding signal was 7.4 upbm affinity estimate (log intensity, higher = more binding, comparable within an allelic series) with HOXB4 [1]; 7.46 upbm affinity estimate (log intensity, higher = more binding, comparable within an allelic series) with HOXB4 [2]; 6.92 upbm affinity estimate (log intensity, higher = more binding, comparable within an allelic series) with VAX1 [5]; 7 upbm affinity estimate (log intensity, higher = more binding, comparable within an allelic series) with VAX1 [6]; 6.86 upbm affinity estimate (log intensity, higher = more binding, comparable within an allelic series) with VAX1 [7].

Turning to GTTATAGA, the binding signal was 9.85 upbm affinity estimate (log intensity, higher = more binding, comparable within an allelic series) in the assay with HOXB4 [1] and 9.7 upbm affinity estimate (log intensity, higher = more binding, comparable within an allelic series) in the assay with HOXB4 [2].

For CCCGCGGG, the binding signal in the assay with HOXB4 [1] is 8.38 upbm affinity estimate (log intensity, higher = more binding, comparable within an allelic series); with HOXA2 [8], 7.19 upbm affinity estimate (log intensity, higher = more binding, comparable within an allelic series); in the assay with HOXB4 [2], 7.82 upbm affinity estimate (log intensity, higher = more binding, comparable within an allelic series); in the assay with HOXA2 [9], 10.4 upbm affinity estimate (log intensity, higher = more binding, comparable within an allelic series); with HOXA2 [10] it was 10.4 upbm affinity estimate (log intensity, higher = more binding, comparable within an allelic series); with HOXA2 [11] it was 7.26 upbm affinity estimate (log intensity, higher = more binding, comparable within an allelic series).

As for AGACCAGC, the binding signal with HOXB4 [1] is 7.43 upbm affinity estimate (log intensity, higher = more binding, comparable within an allelic series); in the assay with HOXB4 [2] it was 7.5 upbm affinity estimate (log intensity, higher = more binding, comparable within an allelic series).

On to CAGCGGAC, for which the binding signal with HOXB4 [1] was 7.6 upbm affinity estimate (log intensity, higher = more binding, comparable within an allelic series); with HOXB4 [2], 7.43 upbm affinity estimate (log intensity, higher = more binding, comparable within an allelic series).

For ACCGTGCC, the binding signal was 7.42 upbm affinity estimate (log intensity, higher = more binding, comparable within an allelic series) with HOXB4 [1]; 8.5 upbm affinity estimate (log intensity, higher = more binding, comparable within an allelic series) with HOXA7 [12]; 7.71 upbm affinity estimate (log intensity, higher = more binding, comparable within an allelic series) with HOXB4 [2]; 8.5 upbm affinity estimate (log intensity, higher = more binding, comparable within an allelic series) in the assay with HOXA7 [13].

For the sequence CTAGGCAG, the binding signal with HOXB4 [1] is 8.13 upbm affinity estimate (log intensity, higher = more binding, comparable within an allelic series); with HOXB4 [2], 7.88 upbm affinity estimate (log intensity, higher = more binding, comparable within an allelic series).

With CCCGTGCG, the binding signal with HOXB4 [1] was 7.96 upbm affinity estimate (log intensity, higher = more binding, comparable within an allelic series); in the assay with HOXB4 [2] it was 7.88 upbm affinity estimate (log intensity, higher = more binding, comparable within an allelic series).

For CGGGACCA, the binding signal is 7.51 upbm affinity estimate (log intensity, higher = more binding, comparable within an allelic series) in the assay with HOXB4 [1] and 7.58 upbm affinity estimate (log intensity, higher = more binding, comparable within an allelic series) in the assay with HOXB4 [2].

Consider ACTATATG, for which the binding signal was 9.48 upbm affinity estimate (log intensity, higher = more binding, comparable within an allelic series) with HOXB4 [1] and 9.35 upbm affinity estimate (log intensity, higher = more binding, comparable within an allelic series) in the assay with HOXB4 [2].

As for CATTTGCG, the binding signal with HOXB4 [1] is 10.6 upbm affinity estimate (log intensity, higher = more binding, comparable within an allelic series); with HOXB4 [2], 10.8 upbm affinity estimate (log intensity, higher = more binding, comparable within an allelic series).

Turning to ATTAGTTG, the binding signal with HOXB4 [1] was 11.2 upbm affinity estimate (log intensity, higher = more binding, comparable within an allelic series); with HOXB4 [2] it was 11.5 upbm affinity estimate (log intensity, higher = more binding, comparable within an allelic series).

For the sequence GAGCCGGC, the binding signal with HOXB4 [1] is 7.56 upbm affinity estimate (log intensity, higher = more binding, comparable within an allelic series); with HOXB4 [2], 7.62 upbm affinity estimate (log intensity, higher = more binding, comparable within an allelic series).

As to CACGAGCC, the binding signal in the assay with HOXB4 [1] was 7.81 upbm affinity estimate (log intensity, higher = more binding, comparable within an allelic series); in the assay with HOXB4 [2], 7.69 upbm affinity estimate (log intensity, higher = more binding, comparable within an allelic series).

Take GCTGCGCC: the binding signal in the assay with HOXB4 [1] was 7.58 upbm affinity estimate (log intensity, higher = more binding, comparable within an allelic series); in the assay with HOXB4 [2] it was 7.62 upbm affinity estimate (log intensity, higher = more binding, comparable within an allelic series).

For the sequence ATATGATG, the binding signal was 10 upbm affinity estimate (log intensity, higher = more binding, comparable within an allelic series) with HOXB4 [1] and 10.1 upbm affinity estimate (log intensity, higher = more binding, comparable within an allelic series) in the assay with HOXB4 [2].

Consider CAGGCGCG, for which the binding signal with HOXB4 [1] was 7.35 upbm affinity estimate (log intensity, higher = more binding, comparable within an allelic series); in the assay with HOXB6 [3] it was 9.01 upbm affinity estimate (log intensity, higher = more binding, comparable within an allelic series); with HOXB4 [2] it was 7.45 upbm affinity estimate (log intensity, higher = more binding, comparable within an allelic series); in the assay with HOXB6 [4], 8.9 upbm affinity estimate (log intensity, higher = more binding, comparable within an allelic series).

As for CCAGCTCG, the binding signal in the assay with HOXB4 [1] was 7.72 upbm affinity estimate (log intensity, higher = more binding, comparable within an allelic series); with HOXB4 [2] it was 7.66 upbm affinity estimate (log intensity, higher = more binding, comparable within an allelic series).

Consider ACCCCCGT, for which the binding signal is 7.65 upbm affinity estimate (log intensity, higher = more binding, comparable within an allelic series) with HOXB4 [1]; 8.84 upbm affinity estimate (log intensity, higher = more binding, comparable within an allelic series) with HOXB6 [3]; 7.64 upbm affinity estimate (log intensity, higher = more binding, comparable within an allelic series) in the assay with HOXB4 [2]; 8.76 upbm affinity estimate (log intensity, higher = more binding, comparable within an allelic series) with HOXB6 [4].

Take CCCCCGTA: the binding signal was 7.91 upbm affinity estimate (log intensity, higher = more binding, comparable within an allelic series) in the assay with HOXB4 [1] and 7.84 upbm affinity estimate (log intensity, higher = more binding, comparable within an allelic series) with HOXB4 [2].

On to GAGCTGCA, for which the binding signal with HOXB4 [1] is 7.7 upbm affinity estimate (log intensity, higher = more binding, comparable within an allelic series); with HOXB4 [2] it was 7.45 upbm affinity estimate (log intensity, higher = more binding, comparable within an allelic series).

As for CTGGAGCC, the binding signal in the assay with HOXB4 [1] was 7.25 upbm affinity estimate (log intensity, higher = more binding, comparable within an allelic series); with HOXB4 [2] it was 7.29 upbm affinity estimate (log intensity, higher = more binding, comparable within an allelic series); with VAX1 [5] it was 6.85 upbm affinity estimate (log intensity, higher = more binding, comparable within an allelic series); with VAX1 [6], 6.94 upbm affinity estimate (log intensity, higher = more binding, comparable within an allelic series); in the assay with VAX1 [7], 6.67 upbm affinity estimate (log intensity, higher = more binding, comparable within an allelic series).

For the sequence CCTGTGGA, the binding signal is 7.33 upbm affinity estimate (log intensity, higher = more binding, comparable within an allelic series) in the assay with HOXB4 [1] and 7.56 upbm affinity estimate (log intensity, higher = more binding, comparable within an allelic series) with HOXB4 [2].

Consider GTGATGGA, for which the binding signal is 9.37 upbm affinity estimate (log intensity, higher = more binding, comparable within an allelic series) with HOXB4 [1] and 9.3 upbm affinity estimate (log intensity, higher = more binding, comparable within an allelic series) in the assay with HOXB4 [2].

On to CAGGCACG, for which the binding signal in the assay with HOXB4 [1] is 7.26 upbm affinity estimate (log intensity, higher = more binding, comparable within an allelic series); with HOXB4 [2], 7.43 upbm affinity estimate (log intensity, higher = more binding, comparable within an allelic series).

As to CGGGAAAG, the binding signal with HOXB4 [1] was 7.44 upbm affinity estimate (log intensity, higher = more binding, comparable within an allelic series); with HOXB4 [2] it was 7.56 upbm affinity estimate (log intensity, higher = more binding, comparable within an allelic series); in the assay with VAX1 [5] it was 7.08 upbm affinity estimate (log intensity, higher = more binding, comparable within an allelic series); in the assay with VAX1 [6] it was 7.2 upbm affinity estimate (log intensity, higher = more binding, comparable within an allelic series); with VAX1 [7], 7.08 upbm affinity estimate (log intensity, higher = more binding, comparable within an allelic series).

As to AAACGAGT, the binding signal with HOXB4 [1] was 9.6 upbm affinity estimate (log intensity, higher = more binding, comparable within an allelic series); with HOXB4 [2], 9.41 upbm affinity estimate (log intensity, higher = more binding, comparable within an allelic series).

With GGAGTAAA, the binding signal in the assay with HOXB4 [1] is 9.68 upbm affinity estimate (log intensity, higher = more binding, comparable within an allelic series); with HOXB4 [2] it was 9.73 upbm affinity estimate (log intensity, higher = more binding, comparable within an allelic series).

With ATAAAGTA, the binding signal in the assay with HOXB4 [1] is 10.5 upbm affinity estimate (log intensity, higher = more binding, comparable within an allelic series); in the assay with HOXB4 [2], 10.6 upbm affinity estimate (log intensity, higher = more binding, comparable within an allelic series).

Take AACGATAT: the binding signal with HOXB4 [1] is 10.7 upbm affinity estimate (log intensity, higher = more binding, comparable within an allelic series); in the assay with HOXB4 [2] it was 10.9 upbm affinity estimate (log intensity, higher = more binding, comparable within an allelic series).
